Structures are written as SMILES. “And” between values parts separate entries of the source, which are not always exact repeats. Equal entries are not always repeated. Structures can show the parent of a compound that is named as a salt. ± gives the standard deviation of the averaged measurements. Whole data set: some 1,800 compounds, median “GFP- (p16Ink4a-) cell count relative to negative-control wells” near 0.99, cut for the lowest 2% near 0.5. The sample holds the lowest values, similar compounds and a random draw of the others, so the mix is not that of the screen.

This assay deals with mouse p16Ink4a+/- lung fibroblasts (INKBRITE, bleomycin-injured). The assay is described as follows: GFP- (p16Ink4a-) cell count relative to negative-control wells (fold of vehicle); higher = more p16Ink4a- cells surviving. The note with it: 1 µM; 3 days.
For `COc1ccc(CCc2nc3cc(-c4c(C)noc4C)ccc3n2C[C@H](C)N2CCOCC2)cc1Cl`, the GFP- is 0.854 ± 0.4.

As to `COc1cc(N2CCC(N(C)C)CC2)ccc1Nc1ncc(Cl)c(Nc2ccccc2P(C)(C)=O)n1`, the GFP- was 1.08.

Take `Cc1ccc(S(=O)(=O)/C=C/C#N)cc1`: the GFP- stood at 0.854. Consider `Cc1cc(NC(=O)Nc2ccc(N(C)C)cc2)c2cc(F)cc(F)c2n1`, for which the GFP- stood at 1.15. `O=S(=O)(c1ccccc1)N(CC(F)(F)F)c1ccc(C(O)(C(F)(F)F)C(F)(F)F)cc1` showed a GFP- of 0.972. `CNC(=O)c1ccc(N2C(=S)N(c3ccc(C#N)c(C(F)(F)F)c3)C(=O)C2(C)C)cc1F` [Enzalutamide]: the GFP- amounted to 1.11. As to `CC1CNc2c(cccc2S(=O)(=O)N[C@@H](CCCN=C(N)N)C(=O)N2CC[C@@H](C)C[C@@H]2C(=O)O)C1` (stereo partly drawn) [Argatroban], the GFP- was determined as 1.09. The result for `Cc1ccc(Cl)cc1N(CC(=O)Nc1c(F)cccc1F)S(C)(=O)=O` reads 1.06; that for `Cc1c(C(=O)NN2CCCCC2)nn(-c2ccc(Cl)cc2Cl)c1-c1ccc(I)cc1`, 1.06; that for `CC[C@]1(O)C[C@@H]2CN(CCc3c([nH]c4ccccc34)[C@@](C(=O)OC)(c3cc4c(cc3OC)N(C=O)[C@@H]3C45CCN4CC=C[C@](CC)([C@H]45)[C@@H](OC(C)=O)[C@]3(O)C(=O)OC)C2)C1` (stereo partly drawn) [Vincristine], 0.699.

In the case of `C[C@@]1(C(=O)Nc2ccc(F)nc2)CCCN1c1nc(Nc2cc(C3CC3)[nH]n2)c2cccn2n1`, the GFP- is 0.776. Compound `NC(=O)N1c2ccccc2CC(=O)c2ccccc21` [Oxcarbazepine, Trileptal] displayed a GFP- of 1.06. The result for `C=CCc1cccc(/C=N/NC(=O)CN2CCN(Cc3ccccc3)CC2)c1O` reads 0.654; that for `CCCCN1CCCCC1C(=O)Nc1c(C)cccc1C` (stereo not drawn) [Bupivacaine], 1.13; that for `CN1CCN(c2c(F)cc3c(=O)c(C(=O)O)cn4c3c2OCN4C)CC1` [Marbofloxacin], 1.07. `Clc1ccc(C(Cn2ccnc2)OCc2ccsc2Cl)c(Cl)c1` (stereo not drawn) [Tioconazole] showed a GFP- of 0.993. In the case of `Clc1ccc(Nc2nnc(Cc3ccncc3)c3ccccc23)cc1` [Vatalanib], the GFP- worked out at 0.918. The result for `COc1cc(Nc2ncc(F)c(Nc3ccc4c(n3)N(COP(=O)(O)O)C(=O)C(C)(C)O4)n2)cc(OC)c1OC` [Fostamatinib] reads 0.771; that for `O=C1Nc2ccc(I)cc2/C1=C/c1cc(Br)c(O)c(Br)c1`, 1.02; that for `CS(=O)(=O)N1CCN(Cc2cc3nc(-c4cccc5[nH]ncc45)nc(N4CCOCC4)c3s2)CC1`, 0.676. In the case of `O=C1NC(=O)/C(=C/c2cccc(C(F)(F)F)c2)S1` it was 0.979 ± 0.056; in that of `COC[C@H](NC(=O)c1cnc(C)s1)C(=O)N[C@@H](COC)C(=O)N[C@@H](Cc1ccccc1)C(=O)C1(C)CO1` (stereo partly drawn) [Oprozomib], 0.381. In the case of `O=C1C[C@@H](c2ccc(O)cc2)Oc2cc(O)cc(O)c21` [Naringenin] it was 0.938; in that of `CC1=C(C(=O)OC2CCCCC2)C(c2ccc([N+](=O)[O-])cc2)C2=C(O)CC(C)(C)CC2=N1` (stereo not drawn), 0.82; in that of `N=C(N)Nc1ccc(C(=O)Oc2ccc3cc(C(=N)N)ccc3c2)cc1` [Nafamostat], 1.16. On to `C=CCc1ccc(O)c(-c2cc(CC=C)ccc2O)c1` [Magnolol], for which the GFP- worked out at 0.993. The result for `COc1cccc2c1C(=O)c1c(O)c3c(c(O)c1C2=O)C[C@@](O)(C(C)=O)C[C@@H]3O[C@H]1C[C@H](N)[C@H](O)[C@H](C)O1` [Daunorubicin] reads 0.754. The result for `C[C@]12C=CC(=O)C=C1CC[C@H]1[C@@H]3C[C@@H](O)[C@](O)(C(=O)CO)[C@@]3(C)C[C@H](O)[C@@]12F` [Triamcinolone] reads 0.986; that for `Cc1cccc(C)c1OCC(=O)N[C@@H](Cc1ccccc1)[C@@H](O)C[C@H](Cc1ccccc1)NC(=O)[C@H](C(C)C)N1CCCNC1=O` [Lopinavir], 0.947; that for `CC(C)C[C@H](NC(=O)CNC(=O)c1cc(Cl)ccc1Cl)B(O)O` [Ixazomib], 0.394. The result for `CCCC(C)NC(=O)c1ccc(Cl)c(Cl)c1` (stereo not drawn) reads 1.14. In the case of `CC(C)(C)c1nc(-c2cccc(NS(=O)(=O)c3c(F)cccc3F)c2F)c(-c2ccnc(N)n2)s1` [Dabrafenib], the GFP- worked out at 0.448. As to `CCCCc1ncc(/C=C(\Cc2cccs2)C(=O)O)n1Cc1ccc(C(=O)O)cc1` [Eprosartan], the GFP- was 0.961.

`CC(C)C[C@@H](C=O)NC(=O)[C@H](CC(C)C)NC(=O)[C@H](CC(C)C)NC(=O)OCc1ccccc1`: the GFP- was 0.302. In the case of `COCCO/C(O)=C1\C(C)=NC(C)=C(C(=O)OC(C)C)C1c1cccc([N+](=O)[O-])c1` (stereo not drawn) [Nimodipine] it was 1.06; in that of `C=CCc1ccc(O)c(-c2ccc(O)c(CC=C)c2)c1` [Honokiol], 0.883. In the case of `O=C(O)C1=CO[C@@H](O[C@@H]2O[C@H](CO)[C@@H](O)[C@H](O)[C@H]2O)[C@@H]2C(CO)=CC[C@H]12` [Geniposidic acid] it was 1.05; in that of `COc1cc([C@@H]2c3cc4c(cc3[C@@H](O[C@@H]3O[C@@H]5CO[C@@H](C)O[C@H]5[C@H](O)[C@H]3O)[C@H]3COC(=O)[C@H]23)OCO4)cc(OC)c1O` [Etoposide], 0.985; in that of `CC(C(=O)O)c1ccc2c(c1)CC(=O)c1ccccc1S2` (stereo not drawn) [Zaltoprofen], 1.01. In the case of `CC(=O)[C@]1(O)Cc2c(O)c3c(c(O)c2[C@@H](O[C@H]2C[C@H](N)[C@H](O)[C@H](C)O2)C1)C(=O)c1ccccc1C3=O` [Idarubicin, Idarubicin Hydrochloride] it was 0.224; in that of `COc1cc(-c2cc3ccccc3[nH]2)[nH]c1/C=C1\N=C(C)C=C1C` [Obatoclax Mesylate], 0.249.

`Cc1cnc(Nc2ccc(N3CCN(C)CC3)cc2)nc1Nc1cccc(S(=O)(=O)NC(C)(C)C)c1` came in with a GFP- of 0.779 ± 0.037. The result for `Cc1cc(C)c(/C=C2\C(=O)Nc3ccccc32)[nH]1` [Semaxanib] reads 0.862; that for `Cn1cc(C2=C(c3ccc(Cl)cc3Cl)C(=O)NC2=O)c2ccccc21`, 0.845. In the case of `NC1(c2ccc(-c3nc4ccn5c(O)nnc5c4cc3-c3ccccc3)cc2)CCC1` it was 0.82; in that of `Cc1ccccc1N1C(=O)c2cc(S(N)(=O)=O)c(Cl)cc2NC1C` (stereo not drawn) [Metolazone], 0.905; in that of `CCN1CCC[C@H]1CNC(=O)c1cc(S(N)(=O)=O)ccc1OC` [Levosulpiride], 0.964. The result for `NS(=O)(=O)c1cc2c(cc1Cl)NCNS2(=O)=O` [Hydrochlorothiazide] reads 1.06. Consider `Cc1onc(-c2c(Cl)cccc2Cl)c1C(=O)N[C@@H]1C(=O)N2[C@@H]1SC(C)(C)[C@@H]2C(=O)O` [Dicloxacillin], for which the GFP- is 0.966. In the case of `CC(=O)O[C@]1(C(C)=O)CC[C@H]2[C@@H]3C=C(Cl)C4=CC(=O)[C@@H]5C[C@@H]5[C@]4(C)[C@H]3CC[C@@]21C` [Cyproterone Acetate] it was 1.14. The result for `CNCc1ccc(-c2[nH]c3cc(F)cc4c3c2CCNC4=O)cc1` [Rucaparib] reads 0.817 ± 0.037. The result for `O=C(O)C(O)Cc1ccc(O)c(O)c1` (stereo not drawn) [Sodium Danshensu] reads 1.19; that for `CN1CC[C@H](c2c(O)cc(O)c3c(=O)cc(-c4ccccc4Cl)oc23)[C@H](O)C1` [Flavopiridol], 0.326; that for `CS(=O)(=O)OCCCCOS(C)(=O)=O` [Busulfan], 0.83.

As for `Oc1ccc(-c2nc(-c3ccc(F)cc3)c(-c3ccncc3)[nH]2)cc1`, the GFP- was determined as 1.02.

As to `COc1cccc2c1C(=O)c1c(O)c3c(c(O)c1C2=O)C[C@@](O)(C(=O)CO)C[C@@H]3O[C@H]1C[C@H](N)[C@H](O)[C@H](C)O1` [Doxorubicin], the GFP- stood at 0.72.

`CC(C)C1CCC(C(=O)N[C@H](Cc2ccccc2)C(=O)O)CC1` (stereo partly drawn) [Nateglinide] registered a GFP- of 1.06. The result for `Cc1cc(C)c2c(c1)[C@@H](N(Cc1cc(C(F)(F)F)cc(C(F)(F)F)c1)c1nnn(C)n1)CCCN2C[C@H]1CC[C@H](C(=O)O)CC1` [Evacetrapib] reads 0.993. In the case of `Cc1ccc(NC(=O)C2(c3ccc4c(c3)OC(F)(F)O4)CC2)nc1-c1cccc(C(=O)O)c1` [Lumacaftor] it was 0.94; in that of `Cc1ccnc2c1NC(=O)c1cccnc1N2C1CC1` [Nevirapine], 1.06. As to `CO/C(O)=C1\C(C)=NC(C)=C(C(=O)OCCN2CCN(C(c3ccccc3)c3ccccc3)CC2)C1c1cccc([N+](=O)[O-])c1` (stereo not drawn) [Manidipine], the GFP- was 0.985 and 0.964. `C[N+](C)(C)CC(O)CC(=O)O` (stereo not drawn) [Carnitine Hydrochloride, Carnitine (dl) Hydrochloride]: the GFP- turned out to be 1.1. The result for `Cc1ccc(F)c(NC(=O)Nc2ccc(-c3cccc4[nH]nc(N)c34)cc2)c1` [Linifanib] reads 0.965; that for `Cc1[nH]c2ccccc2c1CCNC(=O)c1cccs1` [N-[2-(2-methyl-1H-indol-3-yl)ethyl]thiophene-2-carboxamide], 1.11. The result for `Cn1nc(C(C)(C)C)cc1C(=O)N[C@@H](Cc1cccc(Cl)c1)C(=O)NCC#N` [Cathepsin Inhibitor 1] reads 1.01; that for `CC(=O)O[C@]1(C(C)=O)CC[C@H]2[C@@H]3C[C@H](C)C4=CC(=O)C=C[C@]4(C)[C@@]3(F)[C@@H](O)C[C@@]21C` [Fluorometholone Acetate], 1.14; that for `CCOC(=O)c1c(CSc2ccccc2)n(C)c2cc(Br)c(O)c(CN(C)C)c12` [Arbidol HCl], 0.933. In the case of `CCOc1ccn(-c2ccc(F)cc2)c(=O)c1C(=O)Nc1ccc(Oc2ccnc(N)c2Cl)c(F)c1` it was 0.736. `C=C1CC[C@H](O)C/C1=C/C=C1\CCC[C@]2(C)[C@@H]([C@H](C)CCCC(C)(C)O)CC[C@@H]12` [Calcidiol]: the GFP- amounted to 1.2. Compound `c1cnc2cc3c(cc2n1)C1CNCC3C1` [Varenicline Tartrate] gave a GFP- of 0.907.

For the compound `C=CC[N+]1([C@H]2C[C@H]3[C@@H]4CC[C@H]5C[C@H](O)[C@@H](N6CCOCC6)C[C@]5(C)[C@H]4CC[C@]3(C)[C@H]2OC(C)=O)CCCC1` [Rocuronium], the GFP- worked out at 0.894. In the case of `Cc1ccc(-n2nc(C)c(N=Nc3cccc(-c4cccc(C(=O)O)c4)c3O)c2O)cc1C` [Eltrombopag] it was 0.82. In the case of `COCC(=O)NC/C=C/c1ccc2ncnc(Nc3ccc(Oc4ccc(C)nc4)c(C)c3)c2c1` it was 1.06.

Source of the values: the supplement of paper PMC11060735.
